NPC1 promoter act: NPC1 promoter activation; Potency, µM (titrated, usually from 9.22 µM), inactives show at the highest dose activation, actives largely listed as activators; Huh7 NPC1 promoter luciferase reporter, 24 h; 320,000 tested, 2.4% active; note: % of control where 0% means no effect; nearly all actives have a fitted effect of over 60% in size
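Readout is luciferase luminescence, reflecting NPC1 promoter activation in stably transfected Huh7 cells after 24 h compound exposure at 37 °C in reduced-serum medium with 10% FBS.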
SMN2 splice up: increases expression of the SMN2 splice variant; HEK293 SMN2-luciferase splicing reporter, luminescence, 30-36 h; Potency, µM (series often up to 46.1 µM), for inactives: at the top dose activity change, positive = activation, hits mostly activators; 210,000 tested, 2.8% active; note: % of control where 0% means no effect; nearly all actives have a fitted effect of over 55% in size
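HEK293 cells carry an SMN2 minigene-luciferase reporter in which exon 7 inclusion puts luciferase in frame. Cells were seeded at 2000 cells/well, attached for 10-12 hours, then exposed to compounds for 30-36 hours at 37C before ONE-Glo luminescence.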
ELG1 genotox: induces genotoxicity in HEK293T cells with luciferase-tagged ELG1. HEK293T ELG1-luciferase reporter, luminescence, 16 h. Potency, µM (top dose mostly 46 µM), for inactives: at the highest dose activity change, positive = activation, most hits filed as activators. 330,000 tested, 1.3% active; note: % of control where 0% means no effect; nearly all actives have a fitted effect of over 60% in size
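HEK293T cells expressing luciferase-tagged ELG1 were exposed to compound or DMSO vehicle for 16 hr at 37 °C and 5% CO2. Luciferase activity was then measured with ONE-Glo after 30 min at room temperature.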
FLuc counter: inhibits or activates purified firefly luciferase, miR-21 counter-screen. purified FLuc, Km substrates, luminescence inhibition. 360,000 tested, 6.9% active. AID 588342. Potency, µM (series often up to 57.5 µM), without a hit: top-dose activity change, negative = inhibition, hits mostly inhibitors. P08659;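 note: plate controls were vehicle for no effect and reference inhibitor for full effect; nearly all actives have a fitted effect of over 55% in size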
Target sequence (P08659 whole entry, looked up): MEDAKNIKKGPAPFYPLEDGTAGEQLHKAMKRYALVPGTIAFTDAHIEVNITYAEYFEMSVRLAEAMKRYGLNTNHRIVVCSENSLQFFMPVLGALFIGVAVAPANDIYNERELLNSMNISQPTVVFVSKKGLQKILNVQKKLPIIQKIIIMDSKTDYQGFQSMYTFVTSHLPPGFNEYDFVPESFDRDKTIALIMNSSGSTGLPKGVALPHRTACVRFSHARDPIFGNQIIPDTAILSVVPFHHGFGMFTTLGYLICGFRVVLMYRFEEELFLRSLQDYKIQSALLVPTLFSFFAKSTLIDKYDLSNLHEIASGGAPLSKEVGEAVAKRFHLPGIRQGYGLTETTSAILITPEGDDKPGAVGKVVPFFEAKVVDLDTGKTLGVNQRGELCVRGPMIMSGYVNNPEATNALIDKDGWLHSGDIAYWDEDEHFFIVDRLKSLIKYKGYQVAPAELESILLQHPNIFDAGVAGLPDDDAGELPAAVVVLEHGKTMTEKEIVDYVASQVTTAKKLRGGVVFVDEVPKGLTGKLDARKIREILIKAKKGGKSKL
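Purified P. pyralis luciferase (10nM final) with 10uM D-luciferin and 10uM ATP (Km levels) in 50mM Tris acetate pH 7.5, 10mM Mg acetate, 0.01% Tween-20, 0.05% BSA; qHTS 6-point titration, ~60 µM downward; luminescence read.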
KinaseGlo FLuc: blocks Kinase-Glo luciferase, a counter-screen artifact; 200,000 tested, 0.28% active; Kinase-Glo luciferase, ATP luminescence, 8 min; Q27757; AID 1379; Potency, µM (titrated, usually from 38.3 µM), inactives show at the highest dose activity change, negative = inhibition, usual class: inhibitors; note: % is set by controls: 0 for no effect and ±100 for the full control effect; nearly all actives have a fitted effect of over 60% in size
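Kinase-Glo luciferase light output from ATP and luciferin was measured with 10 uM ATP, within the enzyme's linear range. Buffer: 50 mM imidazole pH 7.2, 50 mM KCl, 7 mM MgCl2, 0.01% Tween 20, 0.05% BSA; luminescence read after 8 min at ambient temperature.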
Rab9 promoter act: activators of Rab9 promoter. Huh7 Rab9 promoter-luciferase reporter, luminescence, 24 h. Potency, µM (doses to about 9.22 µM), without a hit: at the highest dose activation, negative = inhibition, most hits filed as activators. 320,000 tested, 2.8% active; note: % of control where 0% means no effect; nearly all actives have a fitted effect of over 60% in size
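Luminescence from Amplite-detected luciferase (10 minutes, ambient) reports Rab9 promoter activation. Before that, stable Rab9-luciferase Huh7 cells (1500/well, reduced-serum OP-MEM I plus 10% FBS) were exposed to compound for 24 hours at 37C.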
Active calls of the source: *; ? = inconclusive; nt = no result shown; [ ] = another dose, or the depositor's remark. The list is not random: actives were taken first. Their share in the collection is about 7.5%. Calls come from the whole dose curve; as a rule, active = well fitted curve in the direction sought with a large enough effect; inconclusive = small, poorly fitted or top-dose-only effect, or another doubt; inactive = no such curve, though single readings can be large; an effect the other way counts as inactive or inconclusive. Potency is the fitted concentration of half-maximal effect.

SMILES	NPC1 promoter act	SMN2 splice up	ELG1 genotox	FLuc counter	KinaseGlo FLuc	Rab9 promoter act
O=C(N/N=C/c1sc2ccccc2c1O)c1cccc2ccccc12	-21%	-92%	11%	17µM*	-1%	-13%
O=C(Oc1ccc(-c2csnn2)cc1)c1cccs1	-2%	nt	-5%	2.4µM*	nt	7%
CC(C)c1ccc(C2N=C(N)Nc3nc4ccccc4n32)cc1 (stereo unspecified)	nt	?	nt	1%	nt	nt
CCc1ccc(C(=O)CSc2n[nH]c(C)n2)cc1	30%	5%	5%	21µM*	0%	?
CN(C)S(=O)(=O)c1ccc(-c2csc(N/N=C/c3ccco3)n2)cc1	-31%	nt	-17%	-57%	nt	-34%
COc1ccc(-c2csc(NC(=O)c3ccccc3S(C)(=O)=O)n2)cc1	0%	-14%	-10%	?	-1%	6%
COc1ccc(/C=N/Nc2cc(C)nc3ccc(Br)cc23)cc1	0%	nt	-6%	21µM*	nt	-4%[1.84 µM]
COc1ccc(C(=O)CCNc2ccc3c(c2)OCCO3)cc1	?	10%	-4%	13µM*	5%	24%
CCC(C)(C)NC(=O)/C=C/c1cnc2ccccc2n1	29%	?	?	11µM*	1%	?
O=C(/C=C/c1ccco1)c1ccccc1O	-4%	nt	?	11µM*	-11%	-4%
COc1ccccc1N1C(=O)S/C(=C\c2cc(C)n(C)c2C)C1=O	3.5µM*	14µM*	?	12µM*	1%	2.5µM*
COc1ccc(C(=O)NC(=S)NCCc2ccccc2)cc1	5%	28%	13%	?	1%	22%
S=C(c1ccc(-c2cc(Cl)ccc2Cl)o1)N1CCCCC1	3%	-36%	-3%	17µM*	1%	-4%
CC(C)CC(=O)Nc1c(C(=O)N2CCN(c3ccccc3F)CC2)oc2ccccc12	nt	nt	nt	-15%	nt	nt
CCc1ccc(CN(Cc2ccco2)C(=O)COc2ccc(Cl)cc2C)cc1	nt	-20%	nt	-18%	nt	nt
O=C(N/N=C/C1CCCCC1)c1cc(Cl)ccc1O	-4%	-11%	3%	12µM*	0%	-7%
O=[N+]([O-])c1ccccc1S(=O)(=O)Nc1cccc(-c2ccc(N3CCOCC3)nn2)c1	25%	nt	?	2.7µM*	nt	?
Cc1ccc(C(=O)Nc2ccc(-c3nc4ccccc4s3)c(O)c2)c(C)c1	nt	nt	nt	0%	nt	nt
Cc1[nH]c2ccccc2c1C(=O)COC(=O)C1CCC(=O)N1 (stereo unspecified)	2%	8%	0%	4%	-3%	1%
Cc1ccccc1C(=O)Nc1nnc(SCC(=O)NC2CC2)s1	2.5µM*	nt	?	8.5µM*	nt	2.2µM*
CCOc1cc(C(=O)NCCc2csc(-c3ccc(C)cc3)n2)cc(OCC)c1OCC	nt	nt	nt	-15%	nt	nt
COc1ccc(S(=O)(=O)N2CCOCC2)cc1NC(=O)CCOc1ccc(C(C)(C)C)cc1	-4%	nt	2%	4%	nt	-3%
COC(=O)c1sccc1S(=O)(=O)N(CC(=O)NCc1ccc(F)cc1)c1ccc(Cl)cc1	nt	nt	nt	-12%	nt	nt
COc1ccc(-c2n[nH]c(C)c2-c2ccc(Cl)cc2)c(O)c1	2%	-16%	-6%	1%	-2%	3%
Cc1cccc(N2C(=O)CSC23C(=O)N(C)c2ccccc23)c1 (stereo unspecified)	nt	nt	nt	-8%	nt	nt
SMILES	NPC1 promoter act	SMN2 splice up	ELG1 genotox	FLuc counter	KinaseGlo FLuc	Rab9 promoter act
O=C(Nc1ccccc1)Nc1ccc2ocnc2c1	?	?	13%	11µM*	11µM*	1.3µM*
COc1ccc(-c2ccc(SCC(=O)c3ccc(F)cc3)nn2)cc1OC	-7%	-18%	-5%	13µM*	-3%	0%
Cc1ccc(NC(=O)c2cnn(-c3ccccc3)c2C)cc1C	0.4µM*	nt	?	0.34µM*	nt	0.63µM*
Cc1cc(C)nc(NC(=O)c2ccc3c(c2)OCO3)c1	18%	7%	14%	17µM*	?	17%
CCOc1ccccc1NC(=O)Cn1cc(C(=O)c2ccc(Cl)cc2)c(=O)c2ccc(C)nc21	nt	nt	nt	2%	nt	nt
CCOC(=O)c1sc2nc3n(c(=O)c2c1C)CCCCC3	?	7%	?	15µM*	2%	?

Screening results: PubChem, National Center for Advancing Translational Sciences (NCATS)
